Source: PubChem BioAssay (National Center for Advancing Translational Sciences (NCATS))
The list is not random: actives were taken first. Their share in the collection is about 5.6%.
RORgamma inh: inhibitors of mouse ROR gamma transcriptional activity; actives 5.4% (n = 310,000); Potency, µM (doses to about 53.6 µM), usual class: inhibitors; P51450; AID 2551; Drosophila S2 Gal4-RORgamma UAS-luciferase reporter, 20 h; note: nearly all actives have a fitted effect of over 60% in size
Target sequence (P51450 whole entry, looked up, the tested form may be a part): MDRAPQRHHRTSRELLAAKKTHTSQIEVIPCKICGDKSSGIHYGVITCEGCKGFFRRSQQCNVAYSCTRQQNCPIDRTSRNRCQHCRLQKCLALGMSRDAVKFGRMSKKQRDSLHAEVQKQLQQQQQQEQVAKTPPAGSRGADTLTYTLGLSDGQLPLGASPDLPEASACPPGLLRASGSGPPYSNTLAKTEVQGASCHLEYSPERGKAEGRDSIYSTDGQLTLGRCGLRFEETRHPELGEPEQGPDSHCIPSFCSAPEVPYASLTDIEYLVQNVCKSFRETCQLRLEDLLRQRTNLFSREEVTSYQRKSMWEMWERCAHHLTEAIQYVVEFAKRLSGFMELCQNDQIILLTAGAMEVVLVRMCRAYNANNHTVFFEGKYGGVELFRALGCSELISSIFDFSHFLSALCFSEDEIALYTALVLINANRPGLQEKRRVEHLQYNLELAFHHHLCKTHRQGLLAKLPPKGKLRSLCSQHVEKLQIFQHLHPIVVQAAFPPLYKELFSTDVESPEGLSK
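In this cell-based reporter format, copper sulfate (700 uM final) drives Gal4–ROR gamma fusion expression from a metallothionein promoter in Drosophila Schneider cells; compounds preincubated 1 hr, reporter read after 20 hr at ambient temperature.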
Six1-Eya2 blk: inhibitors of human Six1/Eya2 interaction. Q15475+O00167. AlphaScreen GST-Six1/His-Eya2 binding, biochemical; active compounds read low. activity change, % (concentration not given with the values). actives 0.56% (n = 360,000); in the data active = activity change below about -65%; inconclusive = mostly about -30% to -63%
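Compounds are tested against tagged Six1 and Eya2 proteins bridged by glutathione donor and nickel acceptor beads; after a one-hour incubation at 37 °C without light, AlphaScreen emission is recorded.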
CtBP-E1A inh: blocks the CtBP interaction with E1A; AID 651724; actives 0.49% (n = 340,000); AlphaScreen GST-E1A/His-CtBP binding, 1536-well; active compounds read low; activity change, % (concentration not given with the values); in the data active = activity change below about -65%; inconclusive = mostly about -30% to -63%
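In 5 uL wells, 23 nL compound meets equimolar GST-E1A and His-CtBP (5X stock 125 nM each) for 2 h, 37 °C. Beads (5X, 50 ug/mL) then 1 h, 37 °C, dark.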
PKM2 act: activators of human pyruvate kinase M2. P14618. purified PKM2, Kinase-Glo ATP luminescence, activation; response scale: 0% is enzyme alone, no compound. Potency, µM (series often up to 57.5 µM), hits mostly activators. actives 0.34% (n = 260,000). AID 1631; note: nearly all actives have a fitted effect of over 55% in size
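ATP formation by purified human PK-M2, quantified via coupled luciferase luminescence after 1 h at room temperature with 0.1 mM ADP and 0.5 mM PEP final.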
VP16 counter: Gal4-VP16 reporter inhibition counter-screen. Drosophila S2 Gal4-VP16 UAS-luciferase, luminescence, 20 h. Potency, µM (doses to about 53.6 µM), usual class: inhibitors. actives 3.5% (n = 310,000);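 note: Gal4-VP16 expression switched on by copper sulfate through the metallothionein promoter; nearly all actives have a fitted effect of over 50% in size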
Large screens that a line does not name were inactive. Unless noted, calls come from the whole dose curve; as a rule, active = well fitted curve in the direction sought with a large enough effect; inconclusive = small, poorly fitted or top-dose-only effect, or another doubt; inactive = no such curve, though single readings can be large; an effect the other way counts as inactive or inconclusive.

Cc1nn(C)c(-c2n[nH]c(=S)n2-c2ccccc2)c1Cl	RORgamma inh 11.2µM
CCCCn1c(N)c(N(CC(C)C)C(=O)COC(=O)C2(c3ccccc3)CC2)c(=O)[nH]c1=O	none (no result: RORgamma inh, PKM2 act, VP16 counter)
CC(C1CC2CCC1C2)n1c(-c2ccco2)n[nH]c1=S (stereo not drawn)	RORgamma inh 1.26µM, VP16 counter 6.31µM
CC(C)(C)NC(=O)C(c1ccncc1)N(Cc1ccco1)C(=O)c1ccc(-c2ccccc2)[nH]1 (stereo not drawn)	RORgamma inh 7.1µM, VP16 counter 18µM
CSc1nnc(-c2ccccc2)o1	none
CCn1c(CC(C)C)n[nH]c1=S	RORgamma inh inconclusive
Cc1c(NC(=O)CSc2ccccc2Cl)c(=O)n(-c2ccccc2)n1C	none (no result: PKM2 act)
O=C(NC(Nc1nc2ccc([N+](=O)[O-])cc2s1)(C(F)(F)F)C(F)(F)F)c1cccnc1	RORgamma inh inconclusive, VP16 counter 6.31µM
O=C(N/N=C/c1ccc[nH]1)c1cc2ccccc2cc1O	RORgamma inh 1.1µM, VP16 counter inconclusive (no result: PKM2 act)
CC(=O)Nc1ccc(NC(=S)NC(=O)c2cc3ccccc3o2)cc1	none
CCn1c(COc2ccccc2C)nnc1SCC(=O)N1CCN(c2ccccc2)CC1	none
Oc1ccccc1-c1cc(-c2cccc(F)c2)n[nH]1	RORgamma inh inconclusive, VP16 counter inconclusive
C[C@H](CO)N1C[C@H](C)[C@@H](CN(C)C(=O)NC2CCCCC2)Oc2ccc(NC(=O)Nc3ccccc3)cc2C1=O	none (no result: RORgamma inh, PKM2 act, VP16 counter)
C=CCc1cccc(/C=N/n2cnnc2)c1O	RORgamma inh 7.08µM
COC(=O)[C@]12CCCCC=C1N(Cc1ccc(Cl)cc1Cl)C(=O)[C@H](CC(=O)N1CCOCC1)C2	none (no result: RORgamma inh, PKM2 act, VP16 counter)
COc1ccccc1NC(=S)N=Nc1c(O)[nH]c2ccc(Br)cc12	RORgamma inh 2µM, VP16 counter 5.6µM (no result: CtBP-E1A inh)
CC1(C)Cc2nc3[nH]c(=S)n(-c4ccccc4)c(=O)c3cc2CO1	none (no result: RORgamma inh, PKM2 act, VP16 counter)
C/C(CC(=O)N1CCN(C=O)CC1)=N\NC(=O)c1ccc(Cl)cc1	RORgamma inh inconclusive, VP16 counter 11.2µM
Cc1cccc(CC2S/C(=N/N=C/c3ccco3)NC2=O)c1 (stereo not drawn)	RORgamma inh 0.891µM, VP16 counter 5.62µM
Cc1cccc(NC(=S)N/N=C/c2cccc(O)c2)c1C	RORgamma inh 4.47µM, VP16 counter 14.1µM
O=C(NC(Nc1nc2ccc([N+](=O)[O-])cc2s1)(C(F)(F)F)C(F)(F)F)c1ccccc1Cl	RORgamma inh 6.31µM, VP16 counter 0.891µM
COc1ccc(/C=N/NC(=O)c2cccnc2)cc1CN1CCCc2ccccc21	RORgamma inh 10µM
O=C(Cc1cccc2ccccc12)N/N=C/c1ccc(Sc2cccc3cccnc23)o1	RORgamma inh inconclusive, VP16 counter inconclusive (no result: Six1-Eya2 blk, CtBP-E1A inh)
Cc1ccccc1OCc1nnc(SCC(=O)O)n1Cc1ccccc1	none
CCOCCCn1c(=S)[nH]c2cc3c(cc2c1=O)OCO3	RORgamma inh 2.5µM, VP16 counter 2.5µM
C/C(=N\NC(=O)c1ccc(OC2CCCC2)cc1)c1ccc(O)cc1	RORgamma inh 14µM, VP16 counter inconclusive
C[C@H](NC(=O)c1nc[nH]c1C(=O)NCC(=O)OCc1ccccc1)C(=O)OC(C)(C)C	VP16 counter inconclusive
CCCn1c(=S)[nH]c2sc3c(c2c1=O)CCCC3	RORgamma inh 0.28µM, VP16 counter 0.89µM (no result: PKM2 act)
O=C1CC(c2ccc3c(c2)OCO3)c2cc(O)ccc2O1 (stereo not drawn)	none (no result: Six1-Eya2 blk, CtBP-E1A inh, PKM2 act)
O=C(c1ccc2[nH]c(=O)c(=O)[nH]c2c1)N1CCc2ccccc2C1	none (no result: CtBP-E1A inh)
COc1ccc(Cl)cc1C(=O)Nc1cccnc1Cl	none
CC(=O)c1ccccc1OCc1ccc(S(=O)(=O)Cc2ccccc2)cc1	VP16 counter inconclusive
COc1ccc(N2CCN(C(=S)Nc3cccc(OC)c3)CC2)cc1	none
NC(=S)NC1CC2CC1C1C=CCC21 (stereo not drawn)	RORgamma inh 28µM
CCCn1c(NC(=O)C2CCN(C(=O)c3ccccc3C)CC2)nc2ccccc21	none (no result: RORgamma inh, PKM2 act, VP16 counter)
CCOC(=O)C1(C)Oc2ccc(S(=O)(=O)CC)cc2NC1=O (stereo not drawn)	none
O=C(CSc1nc2c(c(=O)[nH]1)CN(Cc1ccc(F)cc1)CC2)Nc1ccc(F)cc1	RORgamma inh inconclusive, PKM2 act 16µM
O=C(COc1ccccc1)NC1CCCCCCC1	none
CCC(CC)=NNc1ccc(S(N)(=O)=O)cc1[N+](=O)[O-]	PKM2 act 18µM
O=C(O)c1cc(N2C(=O)C=CC2=O)cc(N2C(=O)C=CC2=O)c1	Six1-Eya2 blk -74 (no result: RORgamma inh, PKM2 act, VP16 counter)
Cc1sc(N/N=C/c2ccco2)nc1-c1ccccc1	RORgamma inh 11µM, VP16 counter inconclusive (no result: CtBP-E1A inh)
Cc1ccc(C(=O)N/N=C/c2cccc(OC(=O)/C=C/c3ccco3)c2)cn1	none (no result: CtBP-E1A inh)
Cc1ccc(N2CC(C(=O)Nc3c(C)n(C)n(-c4ccccc4)c3=O)CC2=O)cc1 (stereo not drawn)	none
Cc1cc(C)nc(NN=C(c2ccccc2)c2ccccc2)n1	RORgamma inh 7.94µM, VP16 counter inconclusive (no result: CtBP-E1A inh)
CC(C)Cc1nc(N2CCN(C(=O)c3ccco3)CC2)c(C#N)c2c1CCC2	PKM2 act 22.4µM, VP16 counter inconclusive
S=C(Nc1cccc(Cl)c1)Nc1cccc2cnccc12	PKM2 act inconclusive
O=C(Cn1c(=S)[nH]c2ccccc2c1=O)NCCc1ccccc1	none
CCCCn1c(-c2nn(C)c(C)c2Cl)n[nH]c1=S	RORgamma inh 3.16µM, VP16 counter inconclusive
